In the library only some 3.4% were active in any assay of this set; here they are far more common.
hgDAF12 agonist: H. glycines DAF-12 receptor agonists, primary screen, cell-based, luminescence, HEK293, GAL4 fusion, UAS-luciferase; HEK293 GAL4-hgDAF12 UAS-luciferase reporter, agonist luminescence; normalized to butyrate control; activation, % at 6.8 µM; 1.8% of 370,000 active; AID 687014, 2013;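 active = activation above a cutoff set at the mean of all screened compounds plus 3 SD, cut at about 10% in these data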;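 note: 0% = DMSO wells and 100% = sodium butyrate wells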
hcDAF-12 act: H. contortus DAF-12 nuclear receptor activators, primary screen, cell-based, luminescence, HEK293, lit1-tk-luc reporter | HEK293 hcDAF-12 lit1-tk-luc reporter; 0% DMSO, 100% Δ7-dafachronic acid | activation, % at 6.8 µM | 1.4% of 370,000 active | AID 652067, 2013;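 active = activation above the mean of all tested compounds plus 3 SD, cut at about 5.5% in these data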;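 note: 100% = response to 3 µM Δ7-dafachronic acid high control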
APP 5'UTR act: activators of APP 5'UTR luciferase reporter, primary screen, SH-SY5Y cells | 1% of 190,000 active | activation, % at 2 µM | SH-SY5Y APP 5'UTR luciferase reporter, luminescence; zero percent = DMSO vehicle wells;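 active = activation above a set limit, based on mean plus 3 SD of controls, cut at about 140% in these data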
ssDAF12 agonist: S. stercoralis DAF-12 nuclear receptor activators, primary screen, cell-based, luminescence, HEK293, GRIP1 co-expression, lit1-tk-luc | Nuclear hormone receptor DAF-12 (Strongyloides stercoralis) | 1% of 370,000 active | activation, % at 6.8 µM | HEK293 ssDAF-12/GRIP1 lit1-tk-luc reporter; % of 3 µM dafachronic acid response | AID 652126, 2013;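 active = activation above the mean over all tested compounds plus 3 SD, cut at about 0.9% in these data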;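 note: 0% = DMSO-only wells and 100% = 3 µM delta7-dafachronic acid wells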
NF-kB expr up: activators of NF-kB expression in neurons, primary screen, cell-based, HTS; fold change at 12.5 µM; human neuronal cells, NF-kB reporter expression; active compounds read high; 1.6% of 190,000 active; in the data active = fold change above about 3.3
hgDAF12 conf: H. glycines DAF-12 receptor agonists, confirmation, cell-based, luminescence, HEK293, GAL4-LBD fusion; shares compounds with hgDAF12 agonist; HEK293 GAL4-hgDAF12 luciferase reporter, agonist mode; percent of butyrate response; activation, % at 6.8 µM; 80% of 3,300 active; AID 743050, 2013;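 active = mean activation over triplicate wells above the hit cutoff derived from the earlier primary screen, cut at about 11% in these data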;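 note: 0% = DMSO low control and 100% = 2 mM sodium butyrate high control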
LXR ag 2: LXR agonists, Gal4 luciferase reporter, confirmation, counter-screen for hgDAF-12 agonist project, cell-based, luminescence, HEK293, H. glycines campaign | shares compounds with hgDAF12 agonist | 24 h | activation, % at 6.8 µM | 3,300 tested, under 10 active;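 active = mean activation of the triplicate above a set limit carried over from the primary screen, none filed active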
Target sequence (P55055 whole entry, looked up, the tested form may be a part): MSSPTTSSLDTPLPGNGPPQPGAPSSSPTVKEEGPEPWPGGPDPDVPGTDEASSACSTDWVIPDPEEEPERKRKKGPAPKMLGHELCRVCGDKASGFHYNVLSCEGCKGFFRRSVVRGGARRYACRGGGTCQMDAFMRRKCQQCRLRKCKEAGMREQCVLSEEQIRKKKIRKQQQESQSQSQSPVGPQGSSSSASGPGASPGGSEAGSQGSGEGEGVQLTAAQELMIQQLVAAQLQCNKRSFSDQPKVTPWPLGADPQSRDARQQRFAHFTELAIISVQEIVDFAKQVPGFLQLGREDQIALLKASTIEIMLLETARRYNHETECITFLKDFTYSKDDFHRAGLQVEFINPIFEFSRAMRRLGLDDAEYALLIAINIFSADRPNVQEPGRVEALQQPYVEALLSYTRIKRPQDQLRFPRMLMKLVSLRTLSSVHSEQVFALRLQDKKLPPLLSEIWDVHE
Numbers without * were called inactive.

How did Cc1ccc(C(=O)n2ncn(C)c2=S)cc1 do in these assays?
hgDAF12 agonist: -3; hcDAF-12 act: 0; APP 5'UTR act: 19; ssDAF12 agonist: -1; NF-kB expr up: 1.2

What do the screens show for `CC1=C/C(=N\NC(=O)c2cccs2)CC(C)(C)C1`?
hgDAF12 agonist: 17*; hcDAF-12 act: 4; APP 5'UTR act: 29; ssDAF12 agonist: 0; NF-kB expr up: 1.2; hgDAF12 conf: 1; LXR ag 2: 0

Results for C=CCn1c(COc2ccc(Cl)cc2)nnc1SCC(=O)c1ccc(-c2ccccc2)cc1 ?
hgDAF12 agonist: -1; hcDAF-12 act: -2; ssDAF12 agonist: -2

What do the screens show for `Fc1cccc(Cc2c(-c3ccc(Cl)cc3)nc3ccc(Br)cn23)c1`?
hgDAF12 agonist: 18*; hcDAF-12 act: 4; ssDAF12 agonist: -1; hgDAF12 conf: 1; LXR ag 2: 0

What do the screens show for `O=C1CC(/C=C/c2ccc(Cl)cc2)=Nc2ccccc2N1`?
hgDAF12 agonist: 17*; hcDAF-12 act: 2; APP 5'UTR act: 122; ssDAF12 agonist: -1; NF-kB expr up: 3.6*; hgDAF12 conf: 8; LXR ag 2: 1

What do the screens show for `COC(=O)c1ccc(Cn2ccc3ccc(-c4ccc5ccn(C(=O)c6ccc(C)cc6)c5c4)cc32)cc1`?
hgDAF12 agonist: -2; hcDAF-12 act: 3; ssDAF12 agonist: 0

How did COC(=O)c1cc(S(=O)(=O)N2CCN(c3ccccc3Cl)CC2)cn1C do in these assays?
hgDAF12 agonist: 0; hcDAF-12 act: -2; ssDAF12 agonist: -1

Results for Cc1ccc(NC(=O)CN2CCN(c3nc(-c4ccccc4)cs3)CC2)cc1C ?
hgDAF12 agonist: 4; hcDAF-12 act: -3; ssDAF12 agonist: -1

How did N#C/C(=C/C1=C(N2CCOCC2)C(=C/c2ccccc2)/CC1)C(=O)Nc1ccccc1F do in these assays?
hgDAF12 agonist: 2; hcDAF-12 act: 1; ssDAF12 agonist: 0

What do the screens show for `O=C(Nc1ccccc1)Nc1c(-c2ccccc2)nc2ncccn12`?
hgDAF12 agonist: -3; hcDAF-12 act: -1; ssDAF12 agonist: -1

What do the screens show for `CCCCNC(=O)c1cc(-c2ccc(F)cc2)on1`?
hgDAF12 agonist: 34*; hcDAF-12 act: 2; APP 5'UTR act: 93; ssDAF12 agonist: 1; NF-kB expr up: 11*; hgDAF12 conf: 42*; LXR ag 2: 1

How did O[C@H](COc1ccc(F)cc1)CN1CCC(C(O)(c2ccccc2)c2ccccc2)CC1 do in these assays?
hgDAF12 agonist: 2; hcDAF-12 act: 3; ssDAF12 agonist: -1

What do the screens show for `Cc1ccc(C(=O)Cn2nnc3ccccc32)cc1C`?
hgDAF12 agonist: 17*; hcDAF-12 act: 5.9*; APP 5'UTR act: 119; ssDAF12 agonist: 0; NF-kB expr up: 4.1*; hgDAF12 conf: 17*; LXR ag 2: 1

Results for COCCCNC(=O)c1ccc(Cn2c(=O)c3ccccc3n(Cc3ccc([N+](=O)[O-])cc3)c2=O)cc1 ?
hgDAF12 agonist: 0; hcDAF-12 act: -1; ssDAF12 agonist: 0

How did CCCCN1C[C@@H]2CSCCS(=O)(=O)N2C1=O do in these assays?
hgDAF12 agonist: 0; hcDAF-12 act: 0; ssDAF12 agonist: -1

How did O=C(Nc1ccccc1O)c1ccc(Cl)cc1 do in these assays?
hgDAF12 agonist: 22*; hcDAF-12 act: 5.8*; APP 5'UTR act: 43; ssDAF12 agonist: 1.3*; NF-kB expr up: 5.7*; hgDAF12 conf: 29*; LXR ag 2: 0

Results for COc1cccc(C2c3[nH]c4ccccc4c3C[C@H]3C(=O)N(CCCO)CC(=O)N23)c1OC (some centres not stated) ?
hgDAF12 agonist: -1; hcDAF-12 act: 2; ssDAF12 agonist: 0

How did O=C(c1cc(-c2cccc(O)c2)on1)N1CCOCC1 do in these assays?
hgDAF12 agonist: 16*; hcDAF-12 act: 4; APP 5'UTR act: 93; ssDAF12 agonist: 1; NF-kB expr up: 3.1; hgDAF12 conf: 12*; LXR ag 2: 1

Results for COc1ccc(Cc2c(-c3ccc(C)cc3)nc3c4ccccc4ccn23)c(C)c1 ?
hgDAF12 agonist: 3; hcDAF-12 act: 3; ssDAF12 agonist: 0

How did Clc1ccc([C@H]2OC[C@@]3(CNCCN4CCOCC4)CS[C@H](c4ccc(Cl)cc4)N23)cc1 do in these assays?
hgDAF12 agonist: 0; hcDAF-12 act: 0; ssDAF12 agonist: -1

How did C[C@H]1[C@@H](OC(=O)Nc2ccc(Cl)cc2)CC[C@@]23CCCN2C(=O)CCC[C@@H]13 do in these assays?
hgDAF12 agonist: 0; hcDAF-12 act: -2; ssDAF12 agonist: -1

How did CC1CCN(C(=O)c2ccc(-c3ccccc3Cl)o2)CC1 do in these assays?
hgDAF12 agonist: 16*; hcDAF-12 act: 4; ssDAF12 agonist: 1; hgDAF12 conf: 13*; LXR ag 2: 1

How did Cc1cc(F)ccc1C(=O)N1CCC(Oc2cccnc2)CC1 do in these assays?
hgDAF12 agonist: 3; hcDAF-12 act: -1; ssDAF12 agonist: 0

Results for Cc1ccc(Cn2cc(CN3[C@H](c4ccccc4)COc4cc(Br)ccc4S3(=O)=O)nn2)cc1 ?
hgDAF12 agonist: 0; hcDAF-12 act: -1; ssDAF12 agonist: -1

Results for CCC[C@H]1OC(=O)[C@@H]2CCCN2C(=O)[C@H]([C@H](C)Cc2ccccc2)NC(=O)[C@@H]2CCCN2C(=O)[C@@H]2CCCN2C(=O)[C@H](C(C)C)OC(=O)[C@@H]2CCCN2C(=O)[C@H](C(C)C)NC(=O)C1(C)C ?
hgDAF12 agonist: -4; hcDAF-12 act: -2; ssDAF12 agonist: -2

Results for c1cnc(SCCOc2ccc3c(c2)CCC3)nc1 ?
hgDAF12 agonist: 15*; hcDAF-12 act: 4; ssDAF12 agonist: 0; NF-kB expr up: 7.2*; hgDAF12 conf: 17*; LXR ag 2: 1

How did O=c1cc(-c2ccccc2)oc2cc(O)ccc12 do in these assays?
hgDAF12 agonist: 15*; hcDAF-12 act: 2; ssDAF12 agonist: -1; hgDAF12 conf: 12*; LXR ag 2: 1

How did COc1cccc(C(=O)Nc2cc3c(cc2Cl)OCCCO3)c1 do in these assays?
hgDAF12 agonist: 14*; hcDAF-12 act: 2; APP 5'UTR act: 136*; ssDAF12 agonist: 0; NF-kB expr up: 4.3*; hgDAF12 conf: 14*; LXR ag 2: 0
